# Data reported in PubChem BioAssay AID504861 (Broad Institute, 2011).
# In all, about 1,200 compounds went through this assay and about 290 (24%) were called active. Another 3% or so got no clear call; they are omitted.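 The calls were made as follows: active = compounds lowering cell viability signal with fitted half-maximal concentration at most ten times their highest tested concentration; inconclusive = flat fit with 30 to 70% signal loss, or poor fit; inactive = the rest.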 Not all results are given here. Measured potencies and affinities stand elsewhere.
# Assay: cytotoxicity in HEK293T cells – cell-based, CellTiter-Glo luminescence, cherry-picks, cytotoxicity control for LMP1 NF-kB inhibitor project, dose response (AID 504861)
# Details: HEK293T viability, CellTiter-Glo ATP luminescence, 48 h; series mostly up to 26 µM; activity change, negative = cytotoxicity: at the top concentration
row,Compound,"activity change, negative = cytotoxicity"
1,CC(C)Oc1ccc(C(=O)Nc2nnc(SCC(=O)N3CCOCC3)s2)cc1,6.68% (inactive)
2,CCOc1ccc(N/C=C/C(=O)c2ccccc2)cc1,-0.393% (inactive)
3,Clc1cccc(CN2CCCCCC2)c1,10.6% (inactive)
4,CC(=O)c1ccc(N2CCN(c3ccnc4cc(Cl)ccc34)CC2)cc1,13.3% (inactive)
5,c1ccc(C2c3[nH]c4ccccc4c3CCN2Cc2cccn2-c2ccccn2)nc1 (centres undefined),-10.6% (inactive)
6,Cn1c(=O)c2ncn(CC(=O)O)c2n(C)c1=O,4.94% (inactive)
7,Cc1cc(C)c(S(=O)(=O)Nc2nnc(CC(C)C)s2)c(C)c1,-7.02% (inactive)
8,CCn1c(=O)c2c(cnn2C)c2ccccc21,-0.458% (inactive)
9,COc1cc(Cl)cc(C(c2c(C(=O)O)[nH]c3ccccc23)c2c(C(=O)O)[nH]c3ccccc23)c1O,1.58% (inactive)
10,O=C1CC(c2ccccc2)Oc2ccccc21 (centres undefined),0.786% (inactive)
11,CCOC(=O)c1c(NC(=O)C2C3CCC(O3)C2C(=O)O)sc(C)c1-c1ccc(F)cc1 (centres undefined),5.9% (inactive)
12,Cc1nc2sc(C(N)=O)c(N)c2c2c1CCCC2,9.87% (inactive)
13,O=C(NC(Cc1c[nH]c2ccccc12)C(=O)Nc1ccc(F)c([N+](=O)[O-])c1)c1cccs1 (centres undefined),-7.73% (inactive)
14,COCC(=O)N1CCC(Oc2ccc(C(=O)N3C[C@H]4CC[C@H]3C4)cc2)CC1,-0.594% (inactive)
15,CC1=C(C(=O)OCc2ccc3c(c2)OCO3)C(c2ccc(Cl)cc2)NC(=O)N1 (centres undefined),-5.93% (inactive)
16,COc1ccc(N2Cc3cccc(C(=O)NC(C)CCc4ccco4)c3C2=O)cc1 (centres undefined),3.59% (inactive)
17,COc1ccc(CCNC(=O)CSC(=O)c2ccccc2)cc1OC,7.63% (inactive)
18,CCCN(CC1CC1)c1nc(C)nc(Nc2c(Cl)cc(Cl)cc2Cl)c1Cl,1.47% (inactive)
19,CC(C)Nc1nnc(SCC(=O)c2c(N)n(Cc3ccccc3)c(=O)n(C)c2=O)s1,1.95% (inactive)
20,COc1cccc(C(=O)OCn2nnc3ccccc3c2=O)c1OC,11% (inactive)
21,COc1ccc(C(=O)Nc2ccc(N3CCN(C(=O)c4ccccc4C)CC3)cc2)cc1,-2.23% (inactive)
22,COc1ccc2sc3c(=O)[nH]c4ccccc4c3c2c1,14.3% (inactive)
23,CCOc1ccccc1C(=O)N[C@H](C(=O)OCc1cc([N+](=O)[O-])cc2c1OCOC2)C(C)C,8.07% (inactive)

row,Compound,"activity change, negative = cytotoxicity"
1,Cc1ccc(S(=O)(=O)N2CCCCC2)cc1NC(=O)CNc1ccccc1N1CCCC1=O,3.36% (inactive)
2,O=C(c1ccc(Cl)cc1)N1CCN(CCOc2ccccc2)CC1,0.74% (inactive)
3,Cn1c(CC(=O)Nc2ccc(F)cc2)nnc1SCC(=O)Nc1nncs1,2% (inactive)
4,Cc1cccc(/C=N/NC(=O)CNc2cccc3ccccc23)n1,-0.716% (inactive)
5,O=C(O)c1ccc(C=NNC(=O)c2cccc3ccccc23)cc1,10.4% (inactive)
6,O=C(/C=C/Nc1cccc(C(F)(F)F)c1)C(F)(F)F,-1.79% (inactive)
7,O=C(CN1C(=O)c2ccccc2S1(=O)=O)c1ccccc1F,1.26% (inactive)
8,COc1ccc(NC(=O)N(CCN2CCCC2)Cc2cc3cc(OC)c(OC)cc3[nH]c2=O)cc1,12% (inactive)
9,CC(C)CC1C(=O)N(Cc2cn(CC3CCCCC3)nn2)CCS(=O)(=O)N1Cc1ccc(-c2ccc(F)nc2)cc1 (centres undefined),-1.62% (inactive)
10,Cc1ccc(C(=O)Nc2ccc3ncccc3c2)cc1,-1.4% (inactive)
11,O=C(Nc1ccccn1)NC1CCCCC1,-6.08% (inactive)
12,CCC(C)N1C(=O)CCC1C(=O)N1CCN(c2ccc(F)cc2)CC1 (centres undefined),7.52% (inactive)
13,c1cncc(CNc2ncnc3ccc(-c4ccoc4)cc23)c1,3.52% (inactive)
14,O=c1cc(-c2ccccc2)[nH]c2ccc(F)cc12,11.4% (inactive)
15,CCOc1ccc(OCc2cccc(C(=O)N3CCCC3)c2)cc1,-4.95% (inactive)
16,COc1ccc(-c2ccc3c(c2)S(=O)(=O)c2cccc(C(=O)NCc4cc(C)oc4C(F)(F)F)c2C3=O)cc1OC,0.555% (inactive)
17,COCCCNC(=O)CN1C(=O)COc2ccc(S(=O)(=O)N3CCOCC3)cc21,5.96% (inactive)
18,CN1CCc2cccc3c2C1Cc1ccc(O)c(O)c1-3 (centres undefined),3.34% (inactive)
19,CSc1ccccc1NC(=O)CN1CCCCC1C (centres undefined),4.27% (inactive)
20,COc1ccc2cc(-c3cc(C(=O)OCC(=O)Nc4c(C)n(C)n(-c5ccccc5)c4=O)c4ccccc4n3)ccc2c1,2.98% (inactive)
21,CCc1ccc(/C=C/C(=O)C2C(=O)c3ccccc3C2=O)cc1,9.63% (inactive)
22,N#CCCn1cc(C(=O)Nc2ccccn2)c(-c2ccccc2)n1,9.63% (inactive)
23,CC1=NN(C(N)=S)C(=O)C1N=Nc1cccc(C(=O)O)c1 (centres undefined),0.78% (inactive)

row,Compound,"activity change, negative = cytotoxicity"
1,C[C@@]12C(=O)N(Cc3ccccc3)CC(=O)N1[C@H](/C=C/c1ccccc1)[C@@H]1C(=O)N(c3ccccc3)C(=O)[C@@H]12,5.94% (inactive)
2,COc1cc(OC)cc(C(=O)N[C@H](C(=O)OCC(=O)c2ccc(C)c([N+](=O)[O-])c2)C(C)C)c1,5.81% (inactive)
3,Clc1ccc(-n2ncc3c(N4CCCC4)ncnc32)cc1,1.84% (inactive)
4,COc1cc(CC(=O)N(c2ccccc2)c2nc(C)cs2)cc(OC)c1OC,2.07% (inactive)
5,Cc1nc2sc(-c3ccccc3)cc2c(=O)n1N,-3.13% (inactive)
6,COCCN1CSC(=S)N(Cc2ccco2)C1,1.64% (inactive)
7,O=C(Nc1ccc(Cl)cc1)Nc1nnc(CSCc2ccc(Cl)cc2)s1,-4.04% (inactive)
8,COc1cccc(/C=N\NC(=O)c2ccc(C)nc2)c1,0.683% (inactive)
9,COc1cc(NCCCCCCN)c2ncccc2c1OC,-2.14% (inactive)
10,O=C(C=C1SCCS1)/C=C/c1ccco1,-0.337% (inactive)
11,COc1cccc(C(=O)CC(=O)C(=O)Nc2ccc(C)cc2Cl)c1,13.5% (inactive)
12,CCSC1=C(C#N)C(c2ccc(C)o2)CC(=O)N1 (centres undefined),7.27% (inactive)
13,CCCC(=O)NCCCc1nc2ccccc2[nH]1,6.88% (inactive)
14,Cc1cc(N=Cc2c(O)ccc3cc(Br)ccc23)no1,16.6% (inactive)
15,CCOc1ccc(/C=N/Nc2cc(N3CCOCC3)ncn2)c(O)c1,9.16% (inactive)
16,Cc1cc(=O)[nH]c(N/N=C/c2ccc(C)o2)n1,5.2% (inactive)
17,COc1ccc(NC(=O)c2cc3ccccc3oc2=O)cc1,4.4% (inactive)
18,O=C1c2ccccc2C(Nc2cccnc2)N1Cc1ccccc1 (centres undefined),4.75% (inactive)
19,C[C@H](CO)N1C[C@H](C)[C@@H](CN(C)C(=O)NC2CCCCC2)Oc2c(NS(=O)(=O)c3cn(C)cn3)cccc2C1=O,10.7% (inactive)
20,COc1ccc(C(c2sc3nc(C)nn3c2O)N2CCC(C(N)=O)CC2)cc1OC (centres undefined),4.88% (inactive)
21,CCCN(CCC)c1ncnc2nc[nH]c12,-15% (inactive)
22,Cc1ccc(-n2nc(C(=O)NCc3ccc(C)o3)c3c4ccccc4n(C)c3c2=O)cc1,1.07% (inactive)
23,Cc1ccc(-c2nnn(CC(=O)N(Cc3ccco3)C(C(=O)NC(C)(C)C)c3ccncc3)n2)o1 (centres undefined),6.77% (inactive)
